aGal spleen mod = alpha-galactosidase A (human) modulation; human spleen homogenate, 4MU-alpha-Gal fluorescence, 40 min; Potency, µM (titrated, usually from 80 µM), inactives show at the top dose activity change, negative = inhibition, actives largely listed as inhibitors; 240,000 compounds, 0.008% hits;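 further: potency means the concentration at half of the fitted maximal effect; 0% = enzyme with vehicle and -100% = no enzyme basal signal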
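qHTS titration in buffer at pH 5.0. Alpha-galactosidase activity in spleen homogenate was measured via 4-methylumbelliferone release from 1 mM fluorogenic substrate after 40 min at 37C and a pH 10 stop. AC50 came from Hill fits of control-normalized data.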
PNC assembly inh = blocks assembly of the perinucleolar compartment; PC3M PTB-GFP, PNC prevalence imaging, 16 h; stronger effect = lower value; activity change (PNC), negative = inhibition, % at 10 µM; 140,000 compounds, 3.1% hits; AID 2417;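 active means readout at or below -70, meaning at least 70% loss of cells showing the perinucleolar compartment, a nuclear body marking cancer cells; inconclusive means readout between -30 and a set limit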;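 further: plate controls were DMSO wells for no effect and camptothecin positive control wells for full effect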
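Compounds are pinned in duplicate onto adhered PC3M cells stably expressing GFP-tagged PTB and incubated 16 h at 37 C. Cells are then fixed, nuclei stained with Hoechst, and PNC-positive cells counted.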
GLA inh pH 4.5 = blocks human alpha-galactosidase A at pH 4.5; P06280; purified enzyme, 4-MU-alpha-Gal fluorescence, pH 4.5; activity change, negative = inhibition, % at 105 µM; 230,000 tested, under 10 active;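 further: 0% = full activity with enzyme and -100% = basal without enzyme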
Target sequence (P06280 whole entry, looked up): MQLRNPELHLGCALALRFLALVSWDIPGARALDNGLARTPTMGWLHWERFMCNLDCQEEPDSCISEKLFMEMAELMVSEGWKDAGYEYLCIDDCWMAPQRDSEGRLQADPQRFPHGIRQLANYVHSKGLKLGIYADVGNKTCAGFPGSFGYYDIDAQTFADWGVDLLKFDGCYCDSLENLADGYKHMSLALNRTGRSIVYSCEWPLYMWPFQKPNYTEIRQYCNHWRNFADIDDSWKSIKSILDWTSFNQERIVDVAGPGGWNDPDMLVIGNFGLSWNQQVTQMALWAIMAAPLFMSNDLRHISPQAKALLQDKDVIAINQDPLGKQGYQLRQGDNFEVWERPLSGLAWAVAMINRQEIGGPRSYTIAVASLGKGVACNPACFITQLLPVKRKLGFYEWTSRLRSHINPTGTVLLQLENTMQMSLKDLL
ALDH1A1 inh = ALDH1A1 (human) enzyme inhibition. P00352. Purified ALDH1A1, NADH fluorescence, propionaldehyde substrate. Potency, µM (doses to about 75.3 µM), inactives show at the highest dose activity, negative = inhibition, usual class: inhibitors. 220,000 compounds, 7.3% hits. AID 1030; active means well fitted inhibition curve with a large enough effect, not every such curve was filed as active; inconclusive means small, poorly fitted or top-dose-only effect, or another doubt; inactive means no such curve, though single readings can be large or run the other way;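 further: potency means the concentration at half of the fitted maximal effect; plate controls were no enzyme wells and a reference inhibitor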
HPGD block = HPGD (human) dehydrogenase inhibition; purified HPGD, NADH fluorescence kinetic, PGE2 substrate; Potency, µM, for inactives: top-dose activity change, negative = inhibition, actives largely listed as inhibitors; 150,000 compounds, 4.3% hits; AID 894; active means well fitted inhibition curve with a large enough effect, not every such curve was filed as active; inconclusive means small, poorly fitted or top-dose-only effect, or another doubt; inactive means no such curve, though single readings can be large or run the other way; further: potency means the concentration at half of the fitted maximal effect
Target sequence (P15428 whole entry, looked up): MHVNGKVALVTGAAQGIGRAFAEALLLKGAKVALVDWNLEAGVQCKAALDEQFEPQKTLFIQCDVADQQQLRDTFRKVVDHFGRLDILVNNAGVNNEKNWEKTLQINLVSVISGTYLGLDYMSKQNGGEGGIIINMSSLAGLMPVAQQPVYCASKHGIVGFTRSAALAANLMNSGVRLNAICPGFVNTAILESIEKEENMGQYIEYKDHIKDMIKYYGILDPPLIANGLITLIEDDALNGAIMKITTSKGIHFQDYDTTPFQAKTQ
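NADH formation kinetics: reaction with 30 uM PGE2 and 1 mM NAD+ (final), 20 nM enzyme, Tris-HCl pH 8 with Tween 20, after 15 min compound preincubation at room temperature. Fluorescence change, last versus first of five reads.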
ALOX12 inhib = 12-hLO (ALOX12) enzyme inhibition; purified 12-hLO, xylenol orange hydroperoxide absorbance; Potency, µM (doses to about 57.1 µM), without a hit: at the highest dose activity change, negative = inhibition, hits mostly inhibitors; 150,000 compounds, 0.12% hits; further: potency means the concentration at half of the fitted maximal effect; nearly all actives have a fitted effect of over 55% in size
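Hydroperoxide output read as Fe(III)-xylenol orange absorbance, 573-to-405 nm ratio, after 30 min reaction with 40 uM arachidonic acid. Enzyme: 150 nM purified human 12hLO, 15 min compound preincubation; 25 mM Hepes pH 7.0, room temperature.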
The depositor's hits bear a star; u = inconclusive; x = no result given; [ ] = another dose, or the depositor's remark. Hits are enriched below; roughly 10% of the tested compounds scored in any of these assays. Unless noted, the call rests on the fitted dose curve; in most records, active means well fitted curve in the direction sought with a large enough effect; inconclusive means small, poorly fitted or top-dose-only effect, or another doubt; inactive means no such curve, though single readings can be large; an effect the other way counts as inactive or inconclusive. Unless noted, on the % scale 0 is the no-effect control and ±100 the full control effect.

SMILES	aGal spleen mod	PNC assembly inh	GLA inh pH 4.5	ALDH1A1 inh	HPGD block	ALOX12 inhib
O=C(C(=O)N1CCc2ccccc2C1)c1cn(CC(=O)N2CCCC2)c2ccccc12	-1%	16	1	6%	-3%	-1%
CCOc1cc(S(=O)(=O)NCc2ccccc2)ccc1Br	-2%	x	-6	-5%	x	x
O=C(O)C1C2C=CC(O2)C1C(=O)Nc1ccc(S(=O)(=O)N2CCc3ccccc32)cc1 (stereo not given)	3%	29	-2	10µM*	-22%	-13%
Clc1cccc(/C(Cc2nc3ccccc3[nH]2)=N\Nc2ccccc2)c1	-2%	u	-7	u	-15%	-15%
S=c1[nH]nc(COc2cccc3ccccc23)n1Cc1ccccc1	-6%	x	-1	x	x	x
COc1ccc(C2=NOC(C(=O)NCc3ccco3)C2)cc1 (stereo not given)	-1%	9	-4	22µM*	u	5%
COc1ccccc1CNc1ncnc2ccc(-c3cccc(C#N)c3)cc12	0%	x	x	u	x	x
Cc1nn(Cc2n[nH]c(=S)n2Cc2ccccc2)c(C)c1Cl	-1%	-15	7	-12%	-3%	-3%
CC(C)Oc1ccc(CCc2n[nH]c(=S)n2-c2ccccc2)cc1	3%	x	6	-6%	x	x
CC1(C)CC(=O)C(C=NCCN2CCN(C(=O)CC3CCCC3)CC2)=C(O)C1	-1%	-4	7	u	-6%	-1%
Cc1ccc(NC(=O)Cn2ccsc2=N)c([N+](=O)[O-])c1	2%	x	6	7.1µM*	x	x
COc1cc(C2Nc3c(F)cccc3C3C=CCC32)cc(Br)c1OC (stereo not given)	-8%	x	-3	25µM*	x	x
CCc1ccc(N(C(=O)c2csnn2)C(C(=O)NCc2ccccc2)c2ccco2)cc1 (stereo not given)	-19%	51	-8	7.9µM*	-14%	5%
O=C(c1ccc(CSc2nc3ccncc3[nH]2)cc1)N1CCCCC1	-5%	34	-3	25µM*	0.56µM*	-1%
CCC(=O)Nc1ccc(C(=O)N/N=C/c2ccccc2[N+](=O)[O-])cc1	-9%	-19	0	28µM*	-20%	3%
COc1ccc(OC)c(-n2c(-c3cccc(O)c3)n[nH]c2=S)c1	-17%	u	-3	10µM*	u	-8%
O=C(CSCC(=O)Nc1nc(-c2ccc3c(c2)OCO3)cs1)Nc1nccs1	-2%	x	9	22µM*	x	x
CCOC(=O)N/N=C/c1ccc(OCCSc2ccc(Cl)cc2)c(OCC)c1	-2%	0	5	6%	16µM*	-1%
C#CCNC(=O)C1=C[C@@H](c2coc3ccccc3c2=O)C[C@@H](OCCCCO)O1	8%	x	4	10µM*	x	x
CCOC(=O)NC(CC(=O)O)c1ccc(OC)cc1 (stereo not given)	4%	-100*	1	10%	3%	-3%
Cc1ccc(S(=O)(=O)N(C)C)cc1NC(=S)NC(=O)C12CC3CC(CC(C3)C1)C2	-1%	u	-17	u	-5%	5%
O=c1c(CCc2ccccc2)nc2cnc(N3CCOCC3)nc2n1Cc1ccc(F)cc1	-18%	x	x	u	-15%	1%
COc1ccc(N2C(=O)CC(Nc3ccc(N4CCOCC4)cc3)C2=O)c(OC)c1 (stereo not given)	4%	-88*	10	u	-1%	-29%
S=C(NCCN1CCOCC1)Nc1cccc(Cl)c1	3%	16	0	2%	-8%	-4%
Cn1cccc1C(=O)N1CCC2(CCCN(c3ccncc3)C2)CC1	16%	x	x	6%	-6%	7%
SMILES	aGal spleen mod	PNC assembly inh	GLA inh pH 4.5	ALDH1A1 inh	HPGD block	ALOX12 inhib
Nc1ncnc2c1ncn2[C@H]1O[C@@H](C(=O)OCCO)[C@@H](O)[C@H]1O	x	x	x	11%[13.5 µM]	-3%	4%[11.4 µM]
COc1ccc2c(c1)C=C(CN1CCN(C(C)C)C(CCO)C1)CO2 (stereo not given)	3%	x	-7	5%	x	x
CCOc1cc(NC(=O)C2CCCO2)c(OCC)cc1NC(C)=O (stereo not given)	-3%	-94*	1	u	-6%	-6%
O=C(O)c1ccc(CCN2CCN(CC=Cc3ccc(Cl)cc3)CC2)cc1	2%	x	x	x	x	x
COc1ccc(C(=O)N2CCC3(CCCN(C(=O)NC(C)C)C3)CC2)cc1	-11%	x	x	13%	-2%	-1%
Nc1nc(-c2cccnc2)nc2sc3c(c12)CCCC3	13%	x	5	-6%	x	x
COC(=O)C(C)Sc1n[nH]c(=S)s1 (stereo not given)	24%	-17	4	20µM*	25µM*	-7%
O=C(c1ccccc1Sc1c(Cl)cccc1[N+](=O)[O-])N1CCOCC1	7%	-25	12	-13%	-5%	-1%
N#Cc1ccc(NC(=O)COC(=O)CNC(=O)C2CCCCC2)cc1	8%	-105*	-6	0%	-10%	-2%
O=C(O)c1cccc(NCc2ccncc2)c1	1%	-81*	2	u	-26%	-4%
CC1=NN(c2ccccc2)C(=O)C1	-20%	14	0	10µM*	5%	-6%
COc1ccc(C(=O)Oc2ccc(/C=N/O)cc2)cc1	2%	-18	-4	3%	-15%	-6%
Cc1ccccc1NC(=O)c1ccc(NS(=O)(=O)c2cc(C(C)(C)C)cc(C)c2C)cc1	5%	u	-2	2.8µM*	-17%	0%
COc1c(Cl)cc(-c2noc(C)c2C(=O)NCc2ccc3c(c2)OCO3)cc1Cl	-3%	10	-10	0.71µM*	-6%	-1%
Cc1ccc(S(=O)(=O)NCc2ccc(C(=O)N3CCN(c4ccccn4)CC3)cc2)cc1	-5%	u	-3	7%	-6%	-9%
C/C=C/c1ccc(OCCCCOc2ccccc2C(C)=O)c(OC)c1	-9%	29	-5	u	14µM*	-1%
CSc1ccccc1NC(=O)CN(C)Cc1cccc(Cl)c1	-4%	x	6	u	x	x
C#CCCCO/N=C1/C[C@@H](O)[C@@H](O)[C@@H]2[C@@H]3C(=O)N(C4CCCCC4)C(=O)[C@H]3CC[C@H]12	0%[17.5 µM]	x	x	-1%[13.5 µM]	x	x
Cc1ccc(NC(=O)c2cccc(OCc3c(C)noc3C)c2)cc1S(=O)(=O)Nc1ccccc1Cl	2%	u	3	-5%	u	-2%
CCn1c(SCC(=O)N2CCN(c3ccc(Cl)cc3)CC2)nc2ccccc2c1=O	-19%	u	-1	0%	u	-6%
O=C(Oc1cc2oc(=O)cc(-c3ccccc3)c2cc1Cl)C1CCCCC1	5%	-7	8	u	u	-16%
Cn1c(=O)c2c(nc(CN3CCOCC3)n2CCCc2ccccc2)n(C)c1=O	-4%	-2	3	-5%	-4%	1%
CCCCCCCCCCCCCCCC(=O)C(F)(F)F	12%	x	-1	-2%	0%	3%

From PubChem
